This is an account of results in paper PMC4336329 (PLoS ONE, 2015).

About 14,000 (4.5%) of roughly 310,000 compounds showed an effect of 50% or more. The effect is printed as a negative number. This excerpt belongs to a sample that is enriched for strong results.
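Also: peak tail current of the secondary pulse compared with the same well before compound.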

The target of the assay is human ether-à-go-go-related gene (hERG) potassium channel (human, UniProt Q12809). Briefly: primary screen, population patch clamp on CHO cells stably expressing hERG; higher = less effect of the substance.
Sequence of human ether-à-go-go-related gene (hERG) potassium channel (Q12809 whole entry, looked up): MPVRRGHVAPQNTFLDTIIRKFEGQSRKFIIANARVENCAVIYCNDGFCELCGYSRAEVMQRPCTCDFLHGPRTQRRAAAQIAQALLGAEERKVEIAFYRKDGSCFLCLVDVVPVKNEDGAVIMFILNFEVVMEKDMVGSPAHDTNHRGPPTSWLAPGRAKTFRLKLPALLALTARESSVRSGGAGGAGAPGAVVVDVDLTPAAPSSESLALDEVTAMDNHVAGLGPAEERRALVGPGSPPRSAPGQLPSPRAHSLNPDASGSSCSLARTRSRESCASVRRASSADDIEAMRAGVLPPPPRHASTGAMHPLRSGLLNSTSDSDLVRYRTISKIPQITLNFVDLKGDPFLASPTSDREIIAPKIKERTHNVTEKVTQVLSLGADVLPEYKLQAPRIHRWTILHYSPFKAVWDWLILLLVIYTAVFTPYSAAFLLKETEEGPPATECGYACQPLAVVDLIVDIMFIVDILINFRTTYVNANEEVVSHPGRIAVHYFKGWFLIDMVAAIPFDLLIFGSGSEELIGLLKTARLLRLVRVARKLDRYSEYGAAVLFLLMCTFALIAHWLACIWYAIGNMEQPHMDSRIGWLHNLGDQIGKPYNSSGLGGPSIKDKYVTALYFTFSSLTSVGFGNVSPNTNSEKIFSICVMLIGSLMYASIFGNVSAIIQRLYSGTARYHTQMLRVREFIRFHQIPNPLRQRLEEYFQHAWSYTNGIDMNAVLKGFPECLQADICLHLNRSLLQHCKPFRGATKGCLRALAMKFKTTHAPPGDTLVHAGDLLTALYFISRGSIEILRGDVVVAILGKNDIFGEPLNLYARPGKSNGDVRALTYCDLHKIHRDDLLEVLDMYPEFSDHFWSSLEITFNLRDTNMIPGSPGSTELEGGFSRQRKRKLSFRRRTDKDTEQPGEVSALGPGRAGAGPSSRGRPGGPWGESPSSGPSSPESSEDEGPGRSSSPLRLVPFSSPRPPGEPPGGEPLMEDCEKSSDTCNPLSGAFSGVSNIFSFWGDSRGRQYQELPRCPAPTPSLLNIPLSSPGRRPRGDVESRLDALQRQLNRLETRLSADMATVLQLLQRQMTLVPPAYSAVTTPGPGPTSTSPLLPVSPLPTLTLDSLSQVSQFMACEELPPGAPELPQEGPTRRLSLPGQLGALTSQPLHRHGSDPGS
On to `Oc1ccc(Br)cc1-c1cc(-c2ccc(Cl)cc2)n[nH]1`, for which the “hERG current change (%, negative = inhibition) at 10uM” value is given as 7.99%.

For `Cc1nc2cc(-c3ccccc3)nn2c(C)c1CCC(=O)N1CCN(c2ccccc2)CC1`, the “hERG current change (%, negative = inhibition) at 10uM” value is on record as -65.7%.

Regarding `COc1ccccc1NS(=O)(=O)c1ccc2oc(SC)nc2c1`, the “hERG current change (%, negative = inhibition) at 10uM” value is 2.84%.

In the case of `O=C(CN1CCC(n2nnc3cc(F)ccc32)CC1)NCCc1ccccc1`, the “hERG current change (%, negative = inhibition) at 10uM” value is -41.5%.

Consider `O=C1N=NC2=C1c1c3ccccc3c(O)n1CC2`, for which the “hERG current change (%, negative = inhibition) at 10uM” value was determined as 3.49%.

`CCN1CC(CN(C)Cc2cn(-c3ccc(C)cc3)nc2-c2ccc(F)cc2)CC1=O` (stereo not drawn): the “hERG current change (%, negative = inhibition) at 10uM” value turned out to be -35.1%.

Take `O=C(C(Cc1ccccc1)n1cccc1)N1CCCCCC1` (stereo not drawn): the “hERG current change (%, negative = inhibition) at 10uM” value came to 12.1%.

As for `O=C(CNC(=O)c1cccc(F)c1)OCc1cc(=O)n2cc(Br)ccc2n1`, the “hERG current change (%, negative = inhibition) at 10uM” value is -9.66%.

As for `C=CCNC(=O)c1onc(CSc2ccc(Cl)cc2)c1C(=O)O`, the “hERG current change (%, negative = inhibition) at 10uM” value stood at 15.2%.

Consider `C/C(=N/NS(=O)(=O)c1cc(C)ccc1C)c1ccncc1`, for which the “hERG current change (%, negative = inhibition) at 10uM” value is on record as 11%.

Turning to `O=C(CCNS(=O)(=O)c1ccc(Br)cc1)NCc1ccc2c(c1)OCO2`, the “hERG current change (%, negative = inhibition) at 10uM” value is -3.3%.

As to `COc1ccccc1-c1cc(C(=O)Nc2c(C)n(C)n(-c3ccccc3)c2=O)no1`, the “hERG current change (%, negative = inhibition) at 10uM” value was -34.9%.

As to `O=C(/C=C\c1ccccc1OC(=O)c1ccccc1F)c1cc2ccccc2o1`, the “hERG current change (%, negative = inhibition) at 10uM” value turned out to be -3.12%.

For the molecule `CN(CC(=O)Nc1cccc(F)c1)C(=O)/C=C/c1ccc(Br)s1`, the “hERG current change (%, negative = inhibition) at 10uM” value was 13.2%.

As to `CCOc1ccc(S(=O)(=O)N2CCc3ccccc3C2)cc1`, the “hERG current change (%, negative = inhibition) at 10uM” value came to 9.5%.

For the molecule `COc1cc(NC(=O)C2CC2)c(OC)cc1NC(=O)CCC(=O)NC1CCN(Cc2ccccc2)CC1`, the “hERG current change (%, negative = inhibition) at 10uM” value is 2.82%.

For the molecule `COc1ccc(CCNC(=O)COc2ccc([N+](=O)[O-])cc2)cc1`, the “hERG current change (%, negative = inhibition) at 10uM” value is recorded as -31.1%.

Take `COc1ccc(OCCN(C)Cc2c(O)ccc3ccccc23)cc1`: the “hERG current change (%, negative = inhibition) at 10uM” value is recorded as 19%.

With `O=C(CN1CCN(S(=O)(=O)c2ccc(Br)cc2)CC1)N/N=C/c1cccs1`, the “hERG current change (%, negative = inhibition) at 10uM” value is listed as -58.4%.

Turning to `Cc1ncc(CN2CCC(C(=O)Nc3ccc(-n4cccn4)cc3)CC2)s1`, the “hERG current change (%, negative = inhibition) at 10uM” value amounted to -21.2%.

Take `CC(CSc1nnnn1-c1ccccc1)Cn1c(N2CCN(C)CC2)nc2c1c(=O)[nH]c(=O)n2C` (stereo not drawn): the “hERG current change (%, negative = inhibition) at 10uM” value stood at -43.6%.

Turning to `Cc1cccc(NC(=O)c2ccc(S(=O)(=O)N3CCC(C)CC3)cc2)n1`, the “hERG current change (%, negative = inhibition) at 10uM” value was -59.2%.

In the case of `COc1cc(NC(=O)COc2ccc(-n3ccnc3)cc2)cc(OC)c1`, the “hERG current change (%, negative = inhibition) at 10uM” value was -51.3%.

For `COc1ccc(C2SCC(=O)N2C)cc1` (stereo not drawn), the “hERG current change (%, negative = inhibition) at 10uM” value is reported as 1.55%.

In the case of `Cc1ccc(NC(=O)Cn2c(=O)n(Cc3ccco3)c(=N)c3c4c(sc32)COC(C)(C)C4)cc1`, the “hERG current change (%, negative = inhibition) at 10uM” value is -7.76%.

Regarding `O=C(CNC(=O)c1sc2ccccc2c1Cl)NC1CC1`, the “hERG current change (%, negative = inhibition) at 10uM” value came out at 3.65%.

In the case of `COCCCNCCCCOc1ccc(Br)cc1Cl.O=C(O)C(=O)O`, the “hERG current change (%, negative = inhibition) at 10uM” value is recorded as -67.1%.
